Screening data deposited in PubChem by University of Kansas High Throughput Screening Laboratory.
Pf apPOL block: Pf-apPOL DNA polymerase inhibition; 210,000 compounds, 0.25% hits; inhibition, % at 10 µM; Recombinant Pf-apPOL, molecular beacon fluorescence, 1.5 h
mHTT-CaM PPI inh: inhibitors of human mutant huntingtin-calmodulin interaction; 190,000 compounds, 3.6% hits; AlphaScreen His-mHTT/GST-CaM binding, luminescence; inhibition, % at 15 µM; P42858; AID 1671202;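 note: 0% = both proteins with DMSO and 100% = one protein alone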
Numbers without * were called inactive; · = no result given. The sample as a whole holds a higher share of hits than the screen did. Cut-off read from the data, not from the text of the source: active = inhibition above about 50%; inactive = the rest.

SMILES	Pf apPOL block	mHTT-CaM PPI inh
CC(C)C1C(=O)N(Cc2cn(CCC3OCCO3)nn2)CCS(=O)(=O)N1Cc1ccc(-c2ccc(F)cc2)cc1 (centres undefined)	-6.6	53.3*
Cc1ccc(S(=O)(=O)NCCNc2c(Cl)cccc2[N+](=O)[O-])cc1	-7.2	25.2
COc1ccc(-c2ccccc2)cc1NCc1cccs1	1.1	55.0*
CC1(C)OC(=O)C(=Cc2ccc(-c3ccc([N+](=O)[O-])cc3)o2)C(=O)O1	-3.9	2.0
COc1ccc(N2C(=O)C(O)=CC2(OC)c2ccccc2)cc1 (centres undefined)	24.1	67.0*
COc1ccccc1C1=NN(C(=O)c2ccccc2C)C(c2ccco2)C1 (centres undefined)	-4.8	35.4
CN(C)S(=O)(=O)N1CCN(Cc2nc3ccccc3[nH]2)CC1	-4.4	-14.6
CCOc1ccc(NC(=O)C(=O)NCCN2CCOCC2)cc1	-7.8	-8.7
Cc1ccc(-c2n[nH]c3c2CN(C(=O)c2cccn2C)CC3)cc1	-11.5	54.6*
COc1ccccc1C(=O)CC(=O)Nc1ccccc1	0.3	-2.3
Cc1nc(N)sc1-c1csc(Nc2cccc(O)c2)n1	1.0	51.4*
CCCCN(CC)C(=O)CSc1nc2n[nH]c(C)c2c(=N)n1-c1cccc(C)c1	-6.1	39.0
Cc1ccc(NC(=O)Cn2ccc3c(=O)[nH]ccc32)cc1C	30.6	16.2
Cc1ccc(-c2ccc(N3CCN(S(C)(=O)=O)CC3)nn2)cc1C	-6.2	-7.7
CCC1=NN(C(=O)c2cccc(Cl)c2)C(O)(C(F)(F)F)C1 (centres undefined)	3.5	-4.0
CC(C)(C)c1[nH]nc2c1C(c1ccco1)C(C#N)=C(N)O2 (centres undefined)	-0.8	1.0
CCOc1c(OC)cccc1C1C(C#N)=C(N)Oc2n[nH]c(-c3ccncc3)c21 (centres undefined)	-0.7	5.0
COc1ccc(C2CC(c3cccc(F)c3)=NN2C(=O)CN2CCC(C)CC2)cc1 (centres undefined)	-5.7	22.9
O=C1c2ccccc2-c2onc3c(Br)cc(O)c1c23	-3.4	58.0*
Cn1cc(CN2CCC(C(=O)NCCCN3CCCC3)CC2)c2cc(Cl)ccc21	-1.3	54.7*
CCc1ccccc1NC(=O)c1ccc(F)c(S(=O)(=O)NCc2ccc(F)cc2)c1	-2.1	1.0
COc1ccc(CC(=O)N2CCc3ccccc3C2)cc1	-5.4	3.8
Cc1ccc(CNC(=O)Cn2c(=O)n(-c3ccc(C)cc3)c(=O)c3sccc32)cc1	6.4	0.0
COc1ccc(C=O)cc1OCc1ccccc1[N+](=O)[O-]	94.1*	1.4
COc1ccc(C(=O)N2CCc3cn(C)c4cccc(c34)C2)cc1	-1.5	55.1*
SMILES	Pf apPOL block	mHTT-CaM PPI inh
O=C(c1n[nH]c2ccccc12)N1CCc2nc3cc(-c4ccccc4)[nH]n3c(=O)c2C1	4.9	16.1
Cc1c(C(=O)O)oc2c1C(=O)CCC2	-6.8	-2.0
Cc1ccc(-c2nc(C(=O)N3CCN(C4CCCCC4)CC3)cs2)n1C	-2.7	69.9*
COc1cc(OC)c(OC)cc1C=C1Oc2cc(OCC(=O)O)ccc2C1=O	5.7	4.7
Cc1ccnc(NC(c2cc(C)ccc2O)c2ccc3cccnc3c2O)c1 (centres undefined)	-6.7	99.0*
O=C(NCCc1ccccc1)C1CCN(CC2CC=CCC2)CC1 (centres undefined)	-8.1	-0.3
COc1cc2c(cc1OC)C(C(=O)Nc1cc(C)ccn1)C1c3ccccc3CCN1C2=O (centres undefined)	-1.0	69.0*
Cc1cccc(NC(=O)CN2C(=O)C(c3ccc(F)cc3)=NC23CCCCCC3)c1	-1.6	-11.9
O=C(c1ccc(F)c(Cl)c1)N1CCC(n2c(-c3ccoc3)nc3cccnc32)C1 (centres undefined)	-3.4	99.2*
COc1ccc(NCc2ccccc2[N+](=O)[O-])cc1OC	3.7	64.4*
Cc1ccc(NCCNC(=O)c2c[nH]c3ccccc23)nn1	-13.6	-11.2
Cc1ccc(-c2cc(O)cc3sc(=O)oc23)cc1	-4.3	75.0*
COc1cc(S(=O)(=O)N2CCN(c3ccc(F)cc3)CC2)c(OC)cc1Br	-6.2	1.2
O=C(NCCc1ccccc1)c1cncc(-c2cccc(C(F)(F)F)c2)c1	-0.5	-2.1
CCc1ccc(-c2csc(Nc3cccc(OC)c3)n2)cc1	2.2	67.1*
COc1ccc(C(NC(=O)CCc2ccccc2)c2ccc3cccnc3c2O)cc1OC (centres undefined)	-3.5	100.0*
CN(CC(=O)N1N=C(c2ccc(F)cc2)CC1c1ccc(F)cc1)C(=O)C1CCC1 (centres undefined)	-4.7	42.9
O=C(NCc1cccnc1)c1nc(-c2ccc(Cl)cc2)n2c1CCCCC2	-0.2	21.4
CC(C)(C)c1ccc(C=C2SC(=S)N(CCC(=O)O)C2=O)cc1	0.7	34.3
CCOc1ccc(/C=C2\N=C(c3ccc(C)c(C)c3)OC2=O)cc1	-3.0	-6.0
COc1cccc(Nc2ccccc2C)c1	-2.8	14.7
CC(=O)Nc1ccc(NC(=O)c2c(-c3ccccc3Cl)noc2C)cc1	7.6	0.5
CC(C)Cc1nnc(NC(=O)CCCOc2ccccc2)s1	-7.5	2.0
CC(C)Oc1ccc(-c2nc(C(=O)N3CCOCC3)cs2)cc1	-21.6	6.0
COc1ccc2c(c1)CC/C(=C\c1cccn1C)C2=O	-6.9	39.0
SMILES	Pf apPOL block	mHTT-CaM PPI inh
N#Cc1c(C(F)(F)F)cc(-c2cccs2)[nH]c1=O	0.8	-11.9
Cc1ccc(C)c(S(=O)(=O)n2c([N+](=O)[O-])cnc2C)c1	-3.2	-6.0
Clc1cccc(C2Oc3ccccc3C3CC(c4ccccc4)=NN32)c1Cl (centres undefined)	·	-9.3
COc1ccc(NC2=CC(=NS(=O)(=O)c3ccc(C)cc3)c3ccccc3C2=O)cc1	-4.7	46.0
Cc1cccc(Nc2nc(C)c(C(=O)N3CCN(c4ccccc4)CC3)s2)n1	-3.7	48.3
Cc1ccc(NC(=O)C2CCN(c3cc(Br)ccc3C)C2=O)cc1C (centres undefined)	3.5	73.6*
COc1ccccc1C1CC(c2ccc(Cl)cc2Cl)Nc2nc(N)nn21 (centres undefined)	-2.7	57.3*
CC(=O)N1CCC2(CC1)Nc1cccnc1NC2=NCc1ccccc1	-5.2	0.6
Cc1sc(-c2ccn[nH]2)cc1NC(=O)c1cccc(N(C)C)c1	-2.0	86.9*
O=C(CN1CCCN(S(=O)(=O)c2ccc(Br)cc2)CC1)c1ccc(O)c(O)c1	-0.4	14.0
COc1cc(Nc2ncc3c(n2)CCN(Cc2cccc(OC)c2OC)C3)cc(OC)c1	-6.0	30.2
COc1ccccc1CC(=O)N1CCC2(C1)NCc1ccccc1NC2=NC(C)(C)C (centres undefined)	-5.1	46.6
CC1(C(=O)O)COC(c2ccc([N+](=O)[O-])cc2)OC1 (centres undefined)	-2.7	-3.0
O=C(Nc1ccc2c(c1)Cc1ccccc1-2)c1ccccc1Cl	-2.1	-6.0
